Experimental findings from PubChem BioAssay (EPA / NIEHS) are described below.

In general, AC50 refers to the concentration giving half of the maximal activity seen.

Where “and” joins values, the source holds several entries; their conditions need not be identical. Equal entries are not always repeated. A structure can be active in one record and inactive in another. Calls of active or inactive are those of the source. The calls were made as follows: active = hit-call score of the fitted dose curve at least 0.9, where 1 is the maximum; inactive = score below 0.9.

Chain of Tumor necrosis factor (Homo sapiens) (P01375 whole entry, looked up): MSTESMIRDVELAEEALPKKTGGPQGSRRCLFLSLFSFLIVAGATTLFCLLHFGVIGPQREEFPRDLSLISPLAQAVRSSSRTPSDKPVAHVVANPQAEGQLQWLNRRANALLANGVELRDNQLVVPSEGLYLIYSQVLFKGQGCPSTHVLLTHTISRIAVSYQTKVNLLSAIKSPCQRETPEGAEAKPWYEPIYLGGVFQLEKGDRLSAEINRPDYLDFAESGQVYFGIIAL

Read-out in one experiment: Interleukin 6 (IL6), IL6 (gene 3569)
The experiment is described as follows: BSK_BT_xIL6: BioMAP Diversity Plus: BT Assay for Interleukin 6 (IL6) Biomarker Activity (AID 2284228). Conditions: primary human B cells with PBMC. A digest of the protocol: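 IL-6 secretion measured (Luminex xMAP) in human primary B cell + PBMC co-culture at 24 h of chemical exposure; DMSO served as negative control and activity baseline, with curves fitted for increase.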
`ClC1C(Cl)C(Cl)C(Cl)C(Cl)C1Cl` (configuration not stated): the result was inactive.
Regarding `O=C(O)C(F)(F)C(F)(F)C(F)(F)C(F)(F)C(F)(F)C(F)(F)C(F)(F)F`, the result was inactive.
`O=S(=O)(O)C(F)(F)C(F)(F)C(F)(F)C(F)(F)C(F)(F)C(F)(F)C(F)(F)C(F)(F)F`: the outcome was inactive.

Read-out in the next experiment: Interleukin 17A (IL17A), IL17A (gene 3605)
The experiment can be described thus: BSK_BT_xIL17A: BioMAP Diversity Plus: BT Assay for Interleukin 17A (IL17A) Biomarker Activity (AID 2284229). To be noted: primary human B cells with PBMC. A digest of the protocol: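 Human primary B cells plus PBMC, treated 24 h with chemicals; supernatant IL-17A quantified on Luminex xMAP beads. Gain of signal over DMSO control scored as activity.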
Regarding `ClC1C(Cl)C(Cl)C(Cl)C(Cl)C1Cl` (configuration not stated), the result was inactive.
With `O=C(O)C(F)(F)C(F)(F)C(F)(F)C(F)(F)C(F)(F)C(F)(F)C(F)(F)F`, the outcome was inactive.
On the same count and under the same terms, for `O=S(=O)(O)C(F)(F)C(F)(F)C(F)(F)C(F)(F)C(F)(F)C(F)(F)C(F)(F)C(F)(F)F` the value was “inactive”.

Read-out in the next experiment: Tumor necrosis factor (Homo sapiens) (UniProt P01375)
The experiment is described as follows: BSK_BT_xTNFa: BioMAP Diversity Plus: BT Assay for Tumor necrosis factor alpha (TNF-alpha) Biomarker Activity (AID 2284230). To be noted: primary human B cells with PBMC. A digest of the protocol: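 Endpoint derived in the positive direction versus DMSO vehicle. Cells: B cells together with PBMC, exposed 24 h before TNF-alpha in the medium was read on the Luminex xMAP platform.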
`ClC1C(Cl)C(Cl)C(Cl)C(Cl)C1Cl` (configuration not stated): the AC50 is 30.5 µM (active) and the outcome was inactive.
The matching figures for `O=C(O)C(F)(F)C(F)(F)C(F)(F)C(F)(F)C(F)(F)C(F)(F)C(F)(F)F`: 5.95 µM (active) and “inactive”.
Turning to `O=S(=O)(O)C(F)(F)C(F)(F)C(F)(F)C(F)(F)C(F)(F)C(F)(F)C(F)(F)C(F)(F)F`, the outcome was inactive.

Read-out in a further experiment: Vascular cell adhesion molecule 1 (VCAM1), VCAM1 (gene 7412)
The experiment can be described thus: BSK_MyoF_VCAM1: BioMAP Diversity Plus: MyoF Assay for Vascular cell adhesion molecule 1 (VCAM1) Biomarker Activity (AID 2284231). To be noted: primary human lung fibroblasts. A digest of the protocol: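 VCAM-1 levels, lung fibroblasts, ELISA, 24 h exposure, increase scored relative to DMSO.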
Turning to `ClC1C(Cl)C(Cl)C(Cl)C(Cl)C1Cl` (configuration not stated), the AC50 was 16.3 µM (active) and 261 nM (active).
Consider `O=C(O)C(F)(F)C(F)(F)C(F)(F)C(F)(F)C(F)(F)C(F)(F)C(F)(F)F`, for which the result was inactive.
The same measure, in the same setting: then `O=S(=O)(O)C(F)(F)C(F)(F)C(F)(F)C(F)(F)C(F)(F)C(F)(F)C(F)(F)C(F)(F)F`, with “inactive”.

Tested on in a further experiment: not listed separately
The experiment can be described thus: UKN4_HCS_LUHMES_cell_viability: Viability Assessment in the University of Konstanz (UKN) Leist Lab Neurite Outgrowth Assay in human LUHMES cells (UKN4) (AID 2284232).
Conditions: not given
Put shortly:
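Cells switched to differentiation medium at day 0, replated on day 2 in medium lacking cAMP and GDNF, and compound-treated once attached. Live staining began 23.5 h later, imaging followed at 24 h.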
Consider `CCC(C)(C)C(=O)OC1=C(c2ccc(Cl)cc2Cl)C(=O)OC12CCCCC2`, for which the result was inactive.
Same read-out and setting: for `CC(C)N(C(=O)COc1nnc(C(F)(F)F)s1)c1ccc(F)cc1` the value was “inactive”; for `COP(=S)(OC)Oc1ccc([N+](=O)[O-])cc1`, “inactive”; for `ClC1C(Cl)C(Cl)C(Cl)C(Cl)C1Cl` (configuration not stated), “inactive”.
For `O=[N+]([O-])/N=C1\NCCN1Cc1ccc(Cl)nc1`, the result was inactive.
For `O=C(O)C(F)(F)C(F)(F)C(F)(F)C(F)(F)C(F)(F)C(F)(F)C(F)(F)F`, the AC50 was 89.4 µM (active).
The same measure, in the same setting: for `O=S1OCC2C(CO1)C1(Cl)C(Cl)=C(Cl)C2(Cl)C1(Cl)Cl` (configuration not stated) the value was 18.7 µM (active).
The same measure, in the same setting: for `O=S(=O)(O)C(F)(F)C(F)(F)C(F)(F)C(F)(F)C(F)(F)C(F)(F)C(F)(F)C(F)(F)F` the value was 20.4 µM (active).

Tested on in the next experiment: not listed separately
The experiment can be described thus: UKN2_HCS_IMR90_cell_viability: Viability Assessment in the University of Konstanz (UKN) Leist Lab Neural Crest Cell Migration Assay in human induced IMR90 Pluripotent Stem Cells (UKN2) (AID 2284233).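 Also: cells exposed to compound for 24 h after a 24 h migration phase.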
Conditions: not given
Put shortly: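 After calcein-AM/Hoechst staining, viability is quantified by high-content fluorescence imaging, relative to DMSO, in iPSC (IMR90)-derived neural crest cells. Exposure lasts 24 h, starting after a 24 h migration period on PLO/laminin/fibronectin coating.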
Turning to `CC1(C)C(C=C(Cl)Cl)C1C(=O)OC(C#N)c1ccc(F)c(Oc2ccccc2)c1` (configuration not stated), the outcome was inactive.
On the same count and under the same terms, for `CC(C)N(C(=O)COc1nnc(C(F)(F)F)s1)c1ccc(F)cc1` the value was “inactive”.
On the same count and under the same terms, then `O=C(O)COc1ccc(Cl)cc1Cl`, with “inactive”; and `CC1(c2ccc(Oc3ccccc3)cc2)OC(=O)N(Nc2ccccc2)C1=O` (configuration not stated), with “inactive”.
As to `CC[C@H](C)[C@H]1O[C@]2(C=C[C@@H]1C)C[C@@H]1C[C@@H](C/C=C(\C)[C@@H](O[C@H]3C[C@H](OC)[C@@H](O[C@H]4C[C@H](OC)[C@@H](O)[C@H](C)O4)[C@H](C)O3)[C@@H](C)/C=C/C=C3\CO[C@@H]4[C@H](O)C(C)=C[C@@H](C(=O)O1)[C@]34O)O2` (tested in a mixture with another compound), the AC50 is 7.09 µM (active).
For `COP(=O)(OC)OC=C(Cl)Cl`, the molecule was classed as inactive.
Same read-out and setting: then `ClC1C(Cl)C(Cl)C(Cl)C(Cl)C1Cl` (configuration not stated), with “inactive”; and `O=[N+]([O-])/N=C1\NCCN1Cc1ccc(Cl)nc1`, with “inactive”.
`O=C(O)C(F)(F)C(F)(F)C(F)(F)C(F)(F)C(F)(F)C(F)(F)C(F)(F)F`: the molecule was called inactive.
Consider `O=S1OCC2C(CO1)C1(Cl)C(Cl)=C(Cl)C2(Cl)C1(Cl)Cl` (configuration not stated), for which the AC50 is 14.8 µM (active).
